T cruzi growth-1 = blocks T. cruzi growth in NIH3T3 culture | T. cruzi beta-gal in NIH3T3, GalScreen luminescence, 90 h | inhibition, % at 8.34 µM | hit rate 5.9% among 77,000 | AID 624255;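 active = mean inhibition above about 93%, with at least 55% of replicates each passing it, limit read from the data, passing the limit was not always enough; inconclusive = only one of those two conditions holds; inactive = neither condition holds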
C diff HTS = C. difficile growth inhibition; growth activity, negative = inhibition, % at 16 µg/mL (by protocol); hit rate 0.25% among 86,000; Clostridium difficile clinical isolate growth, OD600, 24 h; hits give low values;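 active = mean growth activity at or below -80% and every replicate also at or below -80%; inconclusive = mean at or below -80% but some replicate above -80%; inactive = mean growth activity above -80%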
T cruzi growth-2 = inhibitors of T. cruzi proliferation | shares compounds with T cruzi growth-1 | hit rate 72% among 5,600 | inhibition, % at 8.35 µM | T. cruzi beta-gal in NIH3T3, GalScreen luminescence, 90 h;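 active = mean replicate inhibition above about 95% and at least 55% of replicates individually reaching it, limit read from the data; inconclusive = only one of the two criteria is met; inactive = neither criterion is met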
T cruzi growth-3 = Trypanosoma cruzi proliferation inhibition; shares compounds with T cruzi growth-1; T. cruzi beta-gal in NIH3T3, GalScreen luminescence, 90 h; inhibition, % at 2.09 µM; hit rate 21% among 5,600; AID 651740;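 active = mean inhibition above about 95%, with at least 55% of replicates also reaching it, limit read from the data; inconclusive = meets just one of the two conditions; inactive = meets neither condition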
NIH3T3 tox = kills mouse NIH/3T3 fibroblasts; shares compounds with T cruzi growth-1; NIH/3T3 viability, CellTiter-Glo ATP luminescence, 90 h; cytotoxicity (signal decrease), % at 8.35 µM; hit rate 14% among 5,600;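 active = mean signal decrease across replicates above about 35% based on untreated-well scatter, with enough replicates individually passing, limit read from the data; inconclusive = no rule stated though some were filed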
3T3 cytotox 2 = cytotoxicity in mouse NIH/3T3 fibroblasts; shares compounds with T cruzi growth-1; NIH/3T3 viability, CellTiter-Glo ATP luminescence, 90 h; inhibition, % at 24.9 µM; hit rate 56% among 5,600; AID 651744;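 active = mean loss of cell viability signal at or above a set limit, and enough replicates individually reaching it; inconclusive = meets only the mean limit or only the replicate share; inactive = meets neither condition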
A number is an active result; 0 = inactive; ? = inconclusive; - = no result shown. Many of the other results were omitted from the sample, so hits are more common in it than they were.

SMILES	T cruzi growth-1	C diff HTS	T cruzi growth-2	T cruzi growth-3	NIH3T3 tox	3T3 cytotox 2
Cc1ccc(S(=O)(=O)N(C)C[C@@H]2OCCCC[C@H](C)Oc3ccc(NC(=O)c4ccccc4)cc3C(=O)N([C@H](C)CO)C[C@H]2C)cc1	101	-	99	0	0	49
CC=Cc1ccc2n(c1=O)C[C@H]1[C@H](CO)[C@@H](C(=O)N(C)C)[C@@H]2N1C(=O)c1ccccc1 (mixture of isomers)	0	0	-	-	-	-
COc1ccccc1CNC(=O)C[C@H]1C[C@H]2c3cc(N(C)C)ccc3O[C@H]2[C@@H](CO)O1	0	0	-	-	-	-
C[C@@H]1CN([C@@H](C)CO)C(=O)c2cc(NC(=O)c3ccccc3)ccc2O[C@@H](C)CCCCO[C@@H]1CN(C)Cc1ccncc1	114	0	100	0	0	0
O=C(C[C@H]1CC[C@@H]2[C@H](COC[C@@H](O)CN2S(=O)(=O)c2ccc(F)cc2)O1)NCCN1CCCCC1	114	-	0	0	0	0
COc1ccc(CN(C)C[C@H]2Oc3c(NC(=O)c4nc5ccccc5s4)cccc3C(=O)N([C@H](C)CO)C[C@@H]2C)cc1	?	0	0	0	0	0
Cc1ccccc1-c1ccc([C@H]2[C@@H](CO)N3CCCCN(C(=O)Nc4cccc(F)c4)C[C@@H]23)cc1	0	0	-	-	-	-
CN(C)C(=O)c1ccc(-c2ccc([C@H]3[C@@H](CO)N4CCCCN(C(=O)C5CC5)C[C@@H]34)cc2)cc1	0	0	-	-	-	-
O=C(C1CC1)N1CCCCN2[C@H](CO)[C@H](c3ccc(C#CC4CC4)cc3)[C@@H]2C1	0	0	-	-	-	-
C[C@@H]1CCCCO[C@H](CN(C)C(=O)Cc2ccccc2)[C@H](C)CN([C@H](C)CO)C(=O)c2cc(NC(=O)Nc3ccccc3)ccc2O1	103.0	-	98.1	0	0	0
CN1C(=O)c2cc(NC(=O)c3cccc(F)c3)ccc2OC[C@H]2O[C@@H](CC(=O)N3CCc4ccccc4C3)CC[C@H]21	104	0	97	0	0	38
CCCC#Cc1ccc([C@H]2[C@@H](CO)N(C(=O)C3CCCCC3)[C@H]2C#N)cc1	0	0	-	-	-	-
O=C(NC[C@H]1N[C@H](CO)[C@@H]1c1ccc(C2=CCCC2)cc1)C1CCCC1	-	0	-	-	-	-
C[C@H]1CN([C@@H](C)CO)S(=O)(=O)c2ccc(-c3cncnc3)cc2O[C@@H]1CN(C)Cc1cncnc1	0	0	-	-	-	-
C[C@@H]1CN([C@H](C)CO)C(=O)Cc2cc(NC(=O)Nc3cccc4ccccc34)ccc2O[C@@H]1CN(C)C(=O)Nc1ccc2c(c1)OCO2	0	0	-	-	-	-
CO[C@H]1CN(C)C(=O)c2ccc(NC(=O)c3ccc(F)cc3)cc2OC[C@@H](C)N(C(=O)CN(C)C)C[C@@H]1C	0	-	-	-	-	-
COc1cccc(C(=O)Nc2ccc3c(c2)OC[C@@H](C)N(C(=O)C2CCCC2)C[C@H](C)[C@H](OC)CN(C)C3=O)c1	0	-	-	-	-	-
C[C@H](CO)N1C[C@H](C)[C@H](CN(C)C(=O)C2CC2)Oc2ncc(C#Cc3ccccc3F)cc2C1=O	0	-	-	-	-	-
Cc1ccc(S(=O)(=O)N(C)C[C@H]2OCCCC[C@H](C)Oc3ccc(NC(=O)Nc4ccccc4)cc3C(=O)N([C@@H](C)CO)C[C@H]2C)cc1	0	0	-	-	-	-
CO[C@@H]1CN(C)C(=O)c2ccc(NC(C)=O)cc2OC[C@@H](C)N(C(=O)Cc2ccccn2)C[C@@H]1C	0	-	-	-	-	-
O=C(C[C@@H]1C[C@H]2c3cc(NC(=O)NC4CCCC4)ccc3O[C@H]2[C@@H](CO)O1)NCc1ccc(Cl)cc1	0	0	-	-	-	-
C[C@H]1CN([C@@H](C)CO)C(=O)c2cc(NC(=O)Nc3cccc4ccccc34)ccc2O[C@@H]1CN(C)Cc1ccc(Cl)c(Cl)c1	0	0	-	-	-	-
O=C(c1ccccn1)N1CC[C@H]2[C@H](CO)Nc3ccc(-c4ccccc4)cc3[C@H]21	99	0	?	0	0	0
Cc1cccc(S(=O)(=O)N(C)C[C@H]2OCc3ccccc3-c3c(n(C)c4ccccc34)C(=O)N([C@@H](C)CO)C[C@H]2C)c1	98.7	-	99.6	108.5	0	0
COc1ccc(S(=O)(=O)Nc2ccc3c(c2)C(=O)N([C@H](C)CO)C[C@H](C)[C@H](CN(C)C(=O)Nc2ccccc2)OCCCC[C@H](C)O3)cc1	99	0	108	0	0	0
SMILES	T cruzi growth-1	C diff HTS	T cruzi growth-2	T cruzi growth-3	NIH3T3 tox	3T3 cytotox 2
C[C@H]1CN([C@@H](C)CO)C(=O)c2cc(C#CC(C)(C)O)cnc2O[C@@H]1CN(C)Cc1cncnc1	0	0	-	-	-	-
CN(C)C(=O)c1ccc(-c2ccc([C@@H]3[C@H]4CN(C(=O)C5CCC5)CCCCN4[C@H]3CO)cc2)cc1	101	0	95	0	0	38
C[C@@H]1CN([C@H](C)CO)C(=O)c2cc(C#CCN(C)C)cnc2O[C@H]1CN(C)C(=O)NC1CCCCC1	0	-	-	-	-	-
C[C@@H]1CN([C@H](C)CO)C(=O)Cc2cc(NC(=O)Nc3cccc4ccccc34)ccc2O[C@@H]1CN(C)Cc1ccc(Cl)c(Cl)c1	?	0	108	107	44	0
CCC(=O)N1[C@@H]2Cn3c(cccc3=O)[C@H]1[C@@H](C(=O)NCc1ccc(F)cc1)[C@@H]2CO	0	0	-	-	-	-
O=C(C[C@H]1C[C@@H]2c3cc(NS(=O)(=O)c4ccc(F)cc4)ccc3O[C@@H]2[C@@H](CO)O1)NC1CCCCC1	0	-	-	-	-	-
CN(C)c1ccc2c(c1)[C@H]1C[C@@H](CC(=O)NCc3ccc(Oc4ccccc4)cc3)O[C@H](CO)[C@H]1O2	-	0	-	-	-	-
OC[C@@H]1[C@H](c2ccc(-c3cccc(F)c3)cc2)[C@@H]2CN(Cc3cncnc3)CCCCN12	123.1	0	102.5	0	0	0
CC(C)(C)S(=O)N1Cc2cc(C(=O)NCc3ccc(Oc4ccccc4)cc3)nc(-c3cccc(C#CCC4CCCC4)c3)c2[C@@H]1CCO (stereo not given in full)	-	0	-	-	-	-
C[C@@H]1CN([C@@H](C)CO)S(=O)(=O)c2ccc(Br)cc2O[C@H]1CN(C)C(=O)C1CCCCC1	0	0	-	-	-	-
Cc1cccc(-c2ccc(C3[C@@H]4CN(C(=O)Nc5ccccc5)C[C@H]3N4)cc2)c1 (stereo not given in full)	-	0	-	-	-	-
Cc1ccc(-c2ccc([C@@H]3[C@@H](CO)N4CCCCN(C(=O)Nc5cccc(F)c5)C[C@@H]34)cc2)cc1	105	0	0	?	69	105
COc1ccc(CN2CC3(CN(C(C)=O)C3)c3c([nH]c4cc(OC)ccc34)[C@H]2CO)cc1	-	0	-	-	-	-
CN(C)C(=O)c1ccc(-c2ccc([C@@H]3[C@@H](C#N)N(C(=O)C4CC4)[C@H]3CO)cc2)cc1	104	0	99	?	0	63
COc1ccc(S(=O)(=O)N(C)C[C@@H]2OCCCC[C@@H](C)Oc3ccc(NC(=O)c4ccncc4)cc3C(=O)N([C@H](C)CO)C[C@@H]2C)cc1	0	0	-	-	-	-

High-throughput results: PubChem BioAssay, Broad Institute
